Source: PubChem BioAssay (Broad Institute)
DENV2 CPE rescue – inhibitors of DENV2 cytopathic effect; DENV2-infected cells, cytopathic effect rescue, plate reader; CPE inhibition, % at 9.99 µM; hit rate 1.7% among 350,000; AID 651640; in the data active = CPE inhibition above about 20%, passing the limit was not always enough; inconclusive = no clear call, values can overlap the other calls; tested in BHK-21 cells;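 also: 0% = median of neutral control wells and 100% = median of positive control wells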
PglD DTNB – inhibitors of Campylobacter jejuni PglD acetyltransferase | purified PglD enzyme, DTNB colorimetric CoA detection | inhibition, % at 12.5 µM | hit rate 0.098% among 360,000 | AID 602405; in the data active = inhibition above about 16%, passing the limit was not always enough; inconclusive = no clear call, values can overlap the other calls
Glyco luc inh – blocks N-linked glycosylation in D54 reporter cells | D54 ERlucT glycosylation luciferase reporter, 24 h; percent of 100 nM tunicamycin response | reporter increase, % at 12.5 µM | hit rate 0.23% among 360,000 | AID 588692;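 active = mean luciferase reporter signal, scaled so untreated is 0 and the glycosylation-blocking control 100, at or above a set limit in every replicate; inconclusive = mean reaches the limit but not every replicate does; inactive = mean below the limit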;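 also: luciferase carries N-glycosylation sites so blocking glycosylation raises the light; 0% = median of neutral control wells and 100% = median of 100 nM tunicamycin wells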
Rtt109 HAT inh – inhibitors of Candida albicans Rtt109/Vps75 histone acetyltransferase; hit rate 0.16% among 330,000; AID 540336; purified Rtt109/Vps75, ThioGlo CoA-SH fluorescence, 4 h; Q5AAJ8; inhibition, % at 34.9 µM;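 active = inhibition of at least 50% in every replicate; inconclusive = best replicate reaches 50% inhibition but some replicates fall short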
Target sequence (Q5AAJ8 whole entry, looked up): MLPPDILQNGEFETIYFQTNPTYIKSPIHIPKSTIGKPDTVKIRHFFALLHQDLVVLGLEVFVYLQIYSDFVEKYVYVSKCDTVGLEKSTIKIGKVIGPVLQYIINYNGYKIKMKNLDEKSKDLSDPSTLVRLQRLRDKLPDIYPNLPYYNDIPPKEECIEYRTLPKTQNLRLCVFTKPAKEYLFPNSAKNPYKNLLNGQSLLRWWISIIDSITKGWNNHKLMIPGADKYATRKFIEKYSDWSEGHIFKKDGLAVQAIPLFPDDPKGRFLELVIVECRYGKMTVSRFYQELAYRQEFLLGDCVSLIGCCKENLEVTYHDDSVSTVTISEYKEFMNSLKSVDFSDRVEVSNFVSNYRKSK
* marks the source's active call; other numbers are inactive results; ? = inconclusive; / = no result given. The full list was thinned out, with hits kept by preference.

SMILES | DENV2 CPE rescue | PglD DTNB | Glyco luc inh | Rtt109 HAT inh
COc1cccc(-c2ccc([C@@H]3[C@@H](CO)N4C(=O)CN(C(=O)C5CC5)C[C@@H]34)cc2)c1 | 6 | / | / | /
CCNC(=O)Nc1ccc2c(c1)C(=O)N(C)[C@@H]1CC[C@@H](CC(=O)Nc3ccccc3)O[C@@H]1CO2 | ? | 1 | / | /
C=CCSC(=C(C#N)C#N)c1cc2c([nH]1)CCCC2 | / | / | 40* | 5
O=C(CN(Cc1ccccc1)C1=NCCS1)c1ccccc1 | 39* | -1 | 0 | -2
CCC(=O)NC[C@@H]1[C@@H](c2ccc(C3=CCCC3)cc2)[C@H](CO)N1C(=O)C1CC1 | 3 | -2 | / | /
C[C@@H]1CN([C@H](C)CO)C(=O)c2cc(C#CCN(C)C)cnc2O[C@@H]1CN(C)C(=O)CCN1CCCCC1 | -2 | 3 | / | /
O=C(Nc1ccccc1)c1ccccc1NC(=O)c1ccccc1[N+](=O)[O-] | 1 | -3 | 0 | 50*
O=C(Nc1ccc2oc(-c3ccncc3)nc2c1)c1ccc2c(c1)OCO2 | -4 | / | -1 | 6
c1ccc(OCCOCCOc2ccccc2)cc1 | / | -4 | 0 | 3
Cc1noc(C)c1NC(=O)N(C)C[C@H]1OCCCC[C@H](C)Oc2ccc(NC(=O)NC3CCCCC3)cc2C(=O)N([C@H](C)CO)C[C@@H]1C | 18 | 2 | / | /
COc1ccc(NC(=O)Nc2ccc3c(c2)C(=O)N([C@@H](C)CO)C[C@@H](C)[C@H](CN(C)Cc2ccc(C(=O)O)cc2)OCCCC[C@@H](C)O3)cc1 | -3 | -3 | / | /
COc1ccc(NC(=O)N(C)C[C@@H]2Oc3ccc(NC(=O)C4CC4)cc3C(=O)N([C@H](C)CO)C[C@H]2C)cc1 | -7 | -2 | / | /
C[C@@H]1CN([C@H](C)CO)C(=O)c2cc(NC(=O)Nc3ccc4c(c3)OCO4)ccc2O[C@@H]1CN(C)Cc1ccc2c(c1)OCO2 | -5 | 1 | / | /
COCC(=O)N(C)C[C@H]1Oc2ncc(-c3ccccc3OC)cc2C(=O)N([C@@H](C)CO)C[C@@H]1C | 21* | -3 | / | /
C[C@@H]1CN([C@H](C)CO)C(=O)c2cc(NC(=O)CCCN(C)C)ccc2O[C@@H](C)CCCCO[C@@H]1CN(C)S(=O)(=O)c1ccc(F)cc1 | 5 | -1 | / | /
CO[C@@H]1CN(C)C(=O)c2cc(NC(=O)C3CCOCC3)ccc2OC[C@@H](C)N(C(C)=O)C[C@@H]1C | -6 | 8 | / | /
O=C(C[C@H]1C=C[C@H](NS(=O)(=O)c2ccc(F)cc2)[C@H](CO)O1)N1CCC(Cc2ccccc2)CC1 | -7 | 3 | / | /
CCCC(=O)N1CC2(CN(C(=O)C3CC3)C2)c2c(n(C)c3cc(OC)ccc23)[C@H]1CO | 12 | / | / | /
CNC[C@H]1OCCCC[C@@H](C)Oc2ccc(NC(=O)Cc3ccccc3)cc2C(=O)N([C@@H](C)CO)C[C@H]1C | -9 | 0 | / | /
C/C=C/c1ccccc1[C@H]1[C@@H](C#N)N(C(=O)NC2CCCC2)[C@H]1CO | 60* | / | / | /
CCOP(=O)(OCC)c1ccc2c(c1)C(=O)c1ccccc1CC2 | 46* | 0 | -1 | -3
CN1c2ccc(-c3ccc(F)cc3)cc2[C@@H]2[C@@H](CCN2S(=O)(=O)c2cccc(F)c2)[C@H]1CO | -23 | -1 | / | /
FC(F)(F)c1cccnc1Oc1ccc(C2=NCCS2)cc1 | 68* | 10 | 1 | 5
CNC(=O)C[C@@H]1CC[C@H]2[C@@H](COC[C@H](O)CN2C(=O)Nc2cccc(OC)c2)O1 | 58* | 0 | / | /
CC[C@H](C)C(C(=O)N1CCN(C(=O)OC(C)(C)C)CC1)n1cc(C(CC(C)C)NC(=O)OC(C)(C)C)nn1 (some centres undefined) | 32* | 6 | -2 | -1
SMILES | DENV2 CPE rescue | PglD DTNB | Glyco luc inh | Rtt109 HAT inh
COCC(=O)Nc1ccc2c(c1)C(=O)N(C)C[C@H](OC)[C@H](C)CN(C(=O)COC)[C@H](C)CO2 | 24* | 6 | / | /
CN(C)CCCN1C(=O)c2cccc3c([N+](=O)[O-])ccc(c23)C1=O | / | / | 57* | -15
CN(C)CCCNC(=O)C[C@@H]1CC[C@@H](NS(=O)(=O)c2ccc(F)cc2)[C@H](CO)O1 | -12 | 3 | / | /
O=C(COc1cccnc1[N+](=O)[O-])Nc1ccccc1Sc1ccccc1 | 32* | 2 | -3 | 1
O=C(C[C@@H]1CC[C@H]2[C@@H](COC[C@@H](O)CN2S(=O)(=O)c2ccc(Cl)cc2)O1)N[C@@H]1CCN(Cc2ccccc2)C1 | -4 | 1 | / | /
COc1cccc(-c2ccc3c(c2)[C@@H]2[C@@H](CCN2S(=O)(=O)c2ccccc2F)[C@H](CO)N3)c1 | 9 | 0 | / | /
C#CCOCCOCCOCCNc1nc(N2CCN(C(=O)CCCCCCCCCCNC(=O)[C@H](CO)n3cc(CCCSC)nn3)CC2)nc(N2CCN(C(=O)CCCCCCCCCCNC(=O)[C@H](CO)n3cc(CCCSC)nn3)CC2)n1 | 121* | -2 | 3 | 2
C[C@H]1CN([C@@H](C)CO)C(=O)c2cccc(NC(=O)Nc3cccc4ccccc34)c2O[C@H]1CN(C)C(=O)NC1CCCCC1 | 6 | 3 | / | /
C[C@H](CO)N1C[C@H](C)[C@@H](CN(C)Cc2ccc(Cl)c(Cl)c2)OCCCC[C@H](C)Oc2ccc(N(C)C)cc2C1=O | 30* | / | / | /
OC[C@H]1[C@@H](c2ccc(C#CC3(O)CCCC3)cc2)[C@@H]2CN(Cc3ccccc3F)CCCCN12 | 41* | 1 | / | /
CC1(C)CC(NC(=O)COc2ccccc2Cl)CC(C)(C)N1 | 33* | 3 | -8 | /
CNC[C@@H]1OCCCC[C@H](C)Oc2ccc(NS(=O)(=O)c3ccc(C)cc3)cc2C(=O)N([C@@H](C)CO)C[C@H]1C | -3 | -2 | / | /
C[C@H](CO)N1C[C@H](C)[C@@H](CN(C)S(=O)(=O)c2cn(C)cn2)OCCCC[C@H](C)Oc2ccc(NC(=O)Nc3ccccc3)cc2C1=O | -19 | 1 | / | /
C[C@@H]1CCCCO[C@H](CN(C)C)[C@H](C)CN([C@H](C)CO)C(=O)c2cc(NS(=O)(=O)c3ccc(F)cc3)ccc2O1 | 5 | 4 | / | /
CCCCCCC[C@@H](C/C=C/CCC(=O)N(C)C/C(=C/Cl)C/C(=C\C(=O)N1CC(OC)=CC1=O)OC)OC | -2 | -1 | 77* | 10
CCCCn1c(SCC(=O)Nc2cc(C(F)(F)F)cc(C(F)(F)F)c2)nnc1C(CC)N(C)C (centres undefined) | 5 | -3 | 28* | 10
CC(C)C[C@H]1CN(CCCC[C@H]2CNC(=O)C(=O)N2CCC2CCCCC2)C(=O)C(=O)N1CCc1ccccc1 | -5 | / | / | /
COc1ccc(NC(=O)N(C)C[C@@H]2OCCCC[C@@H](C)Oc3ccc(NC(=O)Nc4ccccc4)cc3C(=O)N([C@H](C)CO)C[C@@H]2C)cc1 | 39* | -1 | / | /
C[C@@H]1CN([C@H](C)CO)C(=O)c2cc(NS(=O)(=O)c3ccc(F)cc3)ccc2O[C@@H](C)CCCCO[C@H]1CN(C)Cc1ccncc1 | 51* | 3 | / | /
CCCc1cn([C@H]2C[C@@H]3O[C@H](CO)CC[C@@H]3O[C@@H]2CCc2ccc(-c3ccccc3C#N)cc2)nn1 | 28* | / | / | /
OC[C@@H]1[C@@H](c2ccc(-c3cccc(F)c3)cc2)[C@@H]2CN(CCC(F)(F)F)CCCCN12 | 0 | -1 | / | /
COc1ccc(N(CC(=O)N2CCN(C)CC2)S(=O)(=O)c2cc(C)ccc2OC)cc1Cl | 83* | 4 | / | -14
C[C@H]1CN([C@@H](C)CO)C(=O)c2cc(NC(=O)Nc3ccc(C(F)(F)F)cc3)ccc2O[C@H]1CN(C)Cc1ccc(Cl)c(Cl)c1 | ? | -4 | / | /
COc1cc(OC)cc(-c2c(C#Cc3ccsc3)c3cc(-c4cc(OC)c(OC)c(OC)c4)ccc3n2C)c1 | 38* | 0 | 1 | -2
COc1ccc(S(=O)(=O)N(C)C[C@H]2Oc3ccc(NC(=O)CCC(F)(F)F)cc3CC(=O)N([C@@H](C)CO)C[C@H]2C)cc1 | -2 | 0 | / | /
O=C(C1CC1)N1CC[C@H]2[C@H](CO)Nc3ccc(-c4ccc(F)cc4)cc3[C@H]21 | 3 | 1 | / | /
